# Test results from PubChem BioAssay (Tox21).
# Values joined by “and” are separate entries in the source; they are usually repeats but may differ in a detail not shown here. Equal entries are not always repeated. Results filed as inconclusive are left out. A call without a number means that no potency is given here. Some structures have more than one record in an assay (separate samples or runs), and their calls can disagree. Active and inactive are the calls of the source. Unless noted, calls follow the shape of the dose curve; as a rule, active = well fitted curve in the direction sought with a large enough effect in the repeat runs; inconclusive = weak or mixed curves; inactive = no such curve, though single readings can be large; an effect the other way counts as inactive or inconclusive.
# Tests used:
# [1] = qHTS assay to identify small molecule agonists of the estrogen receptor alpha (ER-alpha) signaling pathway in the presence of an antagonist - cell viability counter screen (AID 1259386);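 also: series mostly up to about 92 µM; cells exposed to compounds for 22 h at 37 °C before the viability read; nearly all actives have a fitted effect of over 30% in size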
# How it was run: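 Cell viability in VM7Luc4E2 cells (endogenous full-length ER-alpha) measured by CellTiter-Fluor fluorescence in the same wells as the luciferase screen. Cells pre-cultured 5 days in charcoal-stripped serum, then treated 22 h with compounds at 15 concentrations plus 10.0nM ICI-182,780.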
# [2] = molecular target: Progesterone receptor (Homo sapiens) (UniProt P06401); assay: qHTS assay to identify small molecule agonists of the progesterone receptor (PR) signaling pathway (AID 1346784; calls by dose curve; also: nearly all actives have a fitted effect of over 30% in size)
# Progesterone receptor (Homo sapiens), sequence (P06401 whole entry, looked up): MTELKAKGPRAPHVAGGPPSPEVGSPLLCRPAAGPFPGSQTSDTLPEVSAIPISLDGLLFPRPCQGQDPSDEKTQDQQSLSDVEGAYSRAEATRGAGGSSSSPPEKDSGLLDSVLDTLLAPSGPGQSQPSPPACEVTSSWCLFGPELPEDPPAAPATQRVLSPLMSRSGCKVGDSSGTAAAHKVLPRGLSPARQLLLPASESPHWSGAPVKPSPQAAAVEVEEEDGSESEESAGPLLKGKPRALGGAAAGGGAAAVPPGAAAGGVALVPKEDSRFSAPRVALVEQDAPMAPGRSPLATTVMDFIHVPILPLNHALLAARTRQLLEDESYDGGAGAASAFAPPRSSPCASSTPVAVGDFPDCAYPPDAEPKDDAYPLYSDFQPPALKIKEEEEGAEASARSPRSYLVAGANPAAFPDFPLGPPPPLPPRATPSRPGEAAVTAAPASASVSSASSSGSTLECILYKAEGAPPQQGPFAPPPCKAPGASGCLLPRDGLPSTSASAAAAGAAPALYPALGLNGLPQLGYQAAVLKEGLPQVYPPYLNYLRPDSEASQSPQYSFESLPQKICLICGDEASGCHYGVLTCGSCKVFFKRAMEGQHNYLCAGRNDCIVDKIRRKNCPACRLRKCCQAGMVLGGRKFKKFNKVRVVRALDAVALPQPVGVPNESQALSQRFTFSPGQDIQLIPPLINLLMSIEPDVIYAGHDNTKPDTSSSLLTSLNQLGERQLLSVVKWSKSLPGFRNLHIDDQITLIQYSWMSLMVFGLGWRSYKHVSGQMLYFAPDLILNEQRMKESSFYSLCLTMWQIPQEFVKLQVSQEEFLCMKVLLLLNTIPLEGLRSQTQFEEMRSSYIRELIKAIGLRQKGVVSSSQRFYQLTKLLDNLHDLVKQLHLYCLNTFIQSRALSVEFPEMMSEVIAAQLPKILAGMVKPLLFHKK
# How it was run: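 The screen uses PR-UAS-bla HEK 293T cells in charcoal-stripped serum (2%). Compounds are applied for 16 hr at 37C after a 6 hr pre-incubation, and reporter activity is detected with a FRET beta-lactamase substrate after 2 hr at room temperature.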
# [3] = molecular target: Progesterone receptor (Homo sapiens) (UniProt P06401); assay: qHTS assay to identify small molecule antagonists of the progesterone receptor (PR) signaling pathway (AID 1346795; active = well fitted inhibition curve with a large enough effect in the signal ratio in the repeat runs, not every such curve was filed as active; the % refers to the signal ratio)
# How it was run: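 After 6 hr plating at 37C in 2% stripped-serum medium, PR-UAS-bla HEK293T cells got compounds, then 1 nM R5020. Sixteen hours later, LiveBLAzer substrate was applied for 2 hr at room temperature and fluorescence was recorded.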
# [4] = qHTS assay to identify small molecule antagonists of the progesterone receptor (PR) signaling pathway - cell viability counter screen (AID 1346798); also: series mostly up to about 92 µM; nearly all actives have a fitted effect of over 50% in size
# How it was run: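 Viability was determined by ATP-based luminescence (CellTiter-Glo) in PR-UAS-bla HEK293T cells cultured in 2% charcoal-stripped serum and incubated 16 hr with compounds under R5020 stimulation.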
# [5] = qHTS assay to identify small molecule agonists of the progesterone receptor (PR) signaling pathway - cell viability counter screen (AID 1346799; calls by dose curve; also: nearly all actives have a fitted effect of over 45% in size; also: potency is read from the fitted curve at half-maximal effect)
# How it was run: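 Viability was scored by ATP luminescence (CellTiter-Glo, 30 min, room temperature) in the same wells used for the reporter readout, after 16 hr compound exposure of PR-UAS-bla HEK293T cells.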
# [6] = qHTS assay to identify small molecule antagonists of the TGF-beta/Smad signaling pathway - cell viability counter screen (AID 1346824); also: nearly all actives have a fitted effect of over 50% in size
# How it was run: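 SBE-bla HEK 293T cells, incubated overnight, then compound plus 0.25 ng/mL TGF-beta1 (stock added) for 5 hr at 37 C. Viability was read in the same wells by CellTiter-Glo luminescence after 30 min at room temperature.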
# [7] = qHTS assay to identify small molecule agonists of the TGF-beta/Smad signaling pathway - cell viability counter screen (AID 1346829); also: top concentration of the series differs between compounds; nearly all actives have a fitted effect of over 45% in size
# How it was run: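 Tox21 qHTS format: SBE-bla HEK 293T cells treated with DMSO-dissolved compounds for 5 hr; CellTiter-Glo luminescence after 30 min at room temperature.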
# [8] = qHTS assay to identify small molecule agonists of the TGF-beta/Smad signaling pathway (AID 1346859; active = well fitted activation curve with a large enough effect in the signal ratio in the repeat runs, not every such curve was filed as active; the % refers to the signal ratio; also: series mostly up to about 77 µM)
# How it was run: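 Dual-wavelength fluorescence (460/530 nm emission) quantified beta-lactamase expression under the Smad binding element in HEK 293T cells following 5 hr compound treatment at 37 C.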
# [9] = molecular target: Thyrotropin-releasing hormone receptor (Homo sapiens) (UniProt P34981); assay: qHTS assay to identify small molecule antagonists of the thyrotropin-releasing hormone receptor (TRHR) signaling pathway (AID 1346877; active = well fitted inhibition curve with a large enough effect in the repeat runs, not every such curve was filed as active; also: series mostly up to about 51 µM)
# Thyrotropin-releasing hormone receptor (Homo sapiens), sequence (P34981 whole entry, looked up): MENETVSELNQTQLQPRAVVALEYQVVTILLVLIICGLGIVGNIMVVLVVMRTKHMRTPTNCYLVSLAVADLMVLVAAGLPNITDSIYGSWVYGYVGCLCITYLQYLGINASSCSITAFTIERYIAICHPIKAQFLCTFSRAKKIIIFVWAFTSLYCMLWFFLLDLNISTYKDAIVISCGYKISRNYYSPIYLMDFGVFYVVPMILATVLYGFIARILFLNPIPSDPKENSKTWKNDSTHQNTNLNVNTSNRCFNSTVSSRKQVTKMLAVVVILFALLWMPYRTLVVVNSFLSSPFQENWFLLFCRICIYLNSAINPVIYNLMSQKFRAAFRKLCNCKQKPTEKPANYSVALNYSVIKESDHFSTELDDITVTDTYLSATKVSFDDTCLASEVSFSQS
# How it was run: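 TRHR-expressing HEK293 cells loaded with calcium dye for 2 h at 37 C; compounds pre-incubated 5 min at room temperature before TRH challenge at 1 nM final. Intracellular calcium fluorescence read kinetically for 3 min; 15 concentrations in triplicate.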
# [10] = molecular target: Thyrotropin-releasing hormone receptor (Homo sapiens) (UniProt P34981); assay: qHTS assay to identify small molecule agonists of the thyrotropin-releasing hormone receptor (TRHR) signaling pathway (AID 1346891; calls by dose curve; also: series mostly up to about 58 µM)
# How it was run: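 Kinetic fluorescence (3 min, 1 s intervals) reported intracellular calcium after compound transfer onto TRHR-Hek293 cells pre-loaded with dye for 2 h at 37 °C.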
# [11] = Human pregnane X receptor (PXR) small molecule agonists, qHTS cell viability counter screen (AID 1346977); also: nearly all actives have a fitted effect of over 50% in size
# How it was run: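 HepG2 cells stably carrying the PXR-Luc reporter are cultured with 5% charcoal-stripped FBS and treated with compounds for 24hr. CellTiter-Fluor is added at 23hr and fluorescence is read after 1hr.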
# [12] = Caspase-3/7 induction in HepG2 cells by small molecules, qHTS assay (AID 1346978); also: nearly all actives have a fitted effect of over 15% in size
# How it was run: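 Wild-type HepG2 cells, 2,000/well, settled 5 hr at 37 C and 5% CO2, then compound-treated for 17 hr; caspase-3/7 activity read by luminescent Caspase-Glo 3/7 after 30 min at room temperature.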
# [13] = Caspase-3/7 induction in CHO-K1 cells by small molecules, qHTS assay (AID 1346980); also: nearly all actives have a fitted effect of over 15% in size
# How it was run: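 Wild-type CHO-K1 cells exposed to compounds for 17hr at 37 C, 5% CO2. Caspase-3/7 activity then measured by Caspase-Glo 3/7 luminescence after 30min at room temperature.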
# [14] = Caspase-3/7 induction in HepG2 cells by small molecules, qHTS cell viability counter screen (AID 1346981); also: series mostly up to about 92 µM; nearly all actives have a fitted effect of over 30% in size
# How it was run: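 Wild-type HepG2 cells, 2,000/well, settled 5 hr at 37 C, 5% CO2 before compound addition. Viability read by CellTiter-Fluor fluorescence, reagent added after 16 hr compound exposure, then 1 hr at 37C, in the same wells as the caspase read.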
# [15] = molecular target: Nuclear receptor subfamily 1 group I member 2 (Homo sapiens) (UniProt O75469); assay: Human pregnane X receptor (PXR) small molecule agonists, qHTS assay (AID 1346982); also: nearly all actives have a fitted effect of over 35% in size; also: potency is read from the fitted curve at half-maximal effect
# Nuclear receptor subfamily 1 group I member 2 (Homo sapiens), sequence (O75469 whole entry, looked up): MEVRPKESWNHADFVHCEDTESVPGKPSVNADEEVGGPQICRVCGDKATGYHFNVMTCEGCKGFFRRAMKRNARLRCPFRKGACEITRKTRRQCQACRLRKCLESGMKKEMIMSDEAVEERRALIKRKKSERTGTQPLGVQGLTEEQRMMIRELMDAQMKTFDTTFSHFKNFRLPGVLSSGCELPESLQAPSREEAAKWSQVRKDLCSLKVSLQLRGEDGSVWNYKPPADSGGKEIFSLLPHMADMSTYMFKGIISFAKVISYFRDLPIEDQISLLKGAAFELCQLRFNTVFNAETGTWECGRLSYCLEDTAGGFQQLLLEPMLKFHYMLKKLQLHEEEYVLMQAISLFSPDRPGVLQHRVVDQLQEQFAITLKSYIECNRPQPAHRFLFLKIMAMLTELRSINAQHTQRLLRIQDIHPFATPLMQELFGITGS
# How it was run: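 PXR-Luc HepG2 reporter cells (CYP3A4-driven luciferase) in 5% charcoal-stripped FBS medium, plated 5 h before compound addition, then treated 24 h at 37C. Luciferase read by ONE-Glo luminescence after 30 min at room temperature.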
# [16] = molecular target: Acetylcholinesterase (Homo sapiens) (UniProt P22303); assay: Acetylcholinesterase (AChE) small molecule antagonists: colormetric cell-based qHTS assay (AID 1347395; calls by dose curve; also: nearly all actives have a fitted effect of over 30% in size; also: potency is read from the fitted curve at half-maximal effect)
# Acetylcholinesterase (Homo sapiens), sequence (P22303 whole entry, looked up): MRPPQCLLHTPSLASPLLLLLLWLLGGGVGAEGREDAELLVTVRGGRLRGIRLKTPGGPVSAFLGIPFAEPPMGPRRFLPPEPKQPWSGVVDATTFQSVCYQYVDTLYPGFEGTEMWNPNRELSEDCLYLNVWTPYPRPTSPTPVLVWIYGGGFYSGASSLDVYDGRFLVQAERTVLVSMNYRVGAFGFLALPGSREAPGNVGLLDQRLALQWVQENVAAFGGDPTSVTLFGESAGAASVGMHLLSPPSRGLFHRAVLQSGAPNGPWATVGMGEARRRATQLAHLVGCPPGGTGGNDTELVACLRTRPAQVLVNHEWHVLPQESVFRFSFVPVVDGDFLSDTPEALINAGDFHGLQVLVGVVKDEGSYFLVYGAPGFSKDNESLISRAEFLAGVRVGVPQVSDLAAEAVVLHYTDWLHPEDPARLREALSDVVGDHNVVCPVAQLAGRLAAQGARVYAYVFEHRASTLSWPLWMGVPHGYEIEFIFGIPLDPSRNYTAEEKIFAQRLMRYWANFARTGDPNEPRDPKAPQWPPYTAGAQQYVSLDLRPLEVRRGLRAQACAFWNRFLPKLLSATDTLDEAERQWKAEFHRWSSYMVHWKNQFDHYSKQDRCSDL
# How it was run: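 Quantitative HTS in attached SH-SY5Y cells: 30 min compound exposure, then 90 min with acetylthiocholine and DTNB at 37 C; colour from thiocholine reports AChE activity.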
# [17] = Caspase-3/7 induction in CHO-K1 cells by small molecules, qHTS cell viability counter screen (AID 1346979); also: nearly all actives have a fitted effect of over 35% in size
# How it was run: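 Seeding: 1,500 CHO-K1 cells/well. Rest: 5hr, 37C. Treatment: compounds in DMSO, 16hr. Read: CellTiter-Fluor, 1hr, fluorescence.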
# [18] = molecular target: Nuclear receptor subfamily 1 group I member 2 (Rattus norvegicus) (UniProt Q9R1A7); assay: Rat pregnane X receptor (rPXR) activation by small molecules, qHTS assay (AID 1346983); conditions: rPXR luciferase reporter cells, One-Glo luminescence, 24 h; stronger effect = higher value; also: nearly all actives have a fitted effect of over 20% in size
# Nuclear receptor subfamily 1 group I member 2 (Rattus norvegicus), sequence (Q9R1A7 whole entry, looked up): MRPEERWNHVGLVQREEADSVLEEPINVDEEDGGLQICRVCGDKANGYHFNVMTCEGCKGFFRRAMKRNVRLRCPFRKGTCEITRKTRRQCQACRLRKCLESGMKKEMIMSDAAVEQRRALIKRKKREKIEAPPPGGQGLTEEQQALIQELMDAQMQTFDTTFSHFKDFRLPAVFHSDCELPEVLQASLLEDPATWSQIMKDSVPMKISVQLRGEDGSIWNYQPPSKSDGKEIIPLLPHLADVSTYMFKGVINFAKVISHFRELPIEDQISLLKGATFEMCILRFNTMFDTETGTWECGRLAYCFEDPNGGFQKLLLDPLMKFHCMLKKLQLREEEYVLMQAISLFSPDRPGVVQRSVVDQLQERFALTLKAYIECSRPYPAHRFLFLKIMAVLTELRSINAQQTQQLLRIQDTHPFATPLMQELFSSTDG
# How it was run: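 Cell-based rPXR activation assay: rPXR cells, 2,000 per well, rested 5hr at 37 C, then exposed to compounds in DMSO for 24 hr at 37 C. Luciferase activity read by One-Glo luminescence after 30 min at room temperature.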
# [19] = molecular target: Nuclear receptor subfamily 1 group I member 2 (Homo sapiens) (UniProt O75469); assay: CYP3A4 induction through human pregnane X receptor (PXR) by small molecules, qHTS assay (AID 1346984); also: nearly all actives have a fitted effect of over 40% in size
# How it was run: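 DPX-2 HepG2 cells carrying a PXR response element and CYP3A4-promoter luciferase construct, treated with compounds 24 hr at 37C. Then P450-Glo CYP3A4 Luciferin-IPA substrate (3uM final) for 3 hr at 37C, One-Glo added, luminescence read.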
# [20] = molecular target: Nuclear receptor subfamily 1 group I member 2 (Homo sapiens) (UniProt O75469); assay: Human pregnane X receptor (PXR) activation by small molecules, qHTS assay (AID 1346985); also: nearly all actives have a fitted effect of over 40% in size
# How it was run: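 DPX-2 cells (HepG2 co-transfected with a PXR response element and a CYP3A4-promoter luciferase construct) were seeded at 2,000 per well, rested 5 hr at 37C, then exposed to DMSO-dissolved compounds for 24 hr. Activation was read as luciferase luminescence.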
smiles,measurement,setting,value
CCCN1CCC[C@@H]2Cc3[nH]ncc3C[C@H]21,Potency,[1],inactive
same,Potency,[2],inactive
same,Potency,[3],inactive
same,Potency,[4],inactive
same,Potency,[5],inactive
same,outcome,[6],inactive
same,Potency,[7],inactive
same,outcome,[8],inactive
same,Potency,[9],inactive
same,outcome,[10],inactive
same,Potency,[11],inactive
same,outcome,[12],inactive
same,outcome,[13],inactive
same,Potency,[14],inactive
same,Potency,[15],inactive
same,Potency,[16],27.5 µM (active)
COC(=O)c1ccc(CBr)cc1,Potency,[1],inactive
same,Potency,[2],inactive
same,Potency,[3],inactive
same,Potency,[4],inactive
same,Potency,[5],inactive
same,outcome,[6],inactive
same,Potency,[7],inactive
same,outcome,[8],inactive
same,Potency,[9],inactive
same,outcome,[10],inactive
same,Potency,[11],inactive
same,outcome,[13],inactive
same,Potency,[14],inactive
same,Potency,[15],55.1 µM (active)
same,Potency,[16],inactive
Clc1cc2c(cc1Cl)Oc1cc(Cl)c(Cl)cc1O2,"activity change, negative = cytotoxicity",[1],0.532% [at 0.349 µM] (inactive)
same,activation,[2],2.35% [at 0.349 µM] (inactive)
same,"activity change, negative = inhibition",[3],5.7% [at 0.348 µM] (inactive)
same,"activity change, negative = cytotoxicity",[4],-11.1% [at 0.348 µM] (inactive)
same,"activity change, negative = cytotoxicity",[5],4.69% [at 0.349 µM] (inactive)
same,"viability change, negative = cytotoxic",[6],-2.55% [at 0.29 µM] (inactive)
same,"activity change, negative = cytotoxicity",[7],9.06% [at 0.29 µM] (inactive)
same,activation,[8],2% [at 0.29 µM] (inactive)
same,"activity, negative = inhibition",[9],2.75% [at 0.194 µM] (inactive)
same,activation,[10],-0.214% [at 0.218 µM] (inactive)
same,"activity change, negative = cytotoxicity",[11],-5.16% [at 0.349 µM] (inactive)
same,caspase activation,[12],2.22% [at 0.349 µM] (inactive)
same,caspase-3/7 activation,[13],0.0442% [at 0.349 µM] (inactive)
same,"activity change, negative = cytotoxicity",[14],-3.38% [at 0.349 µM] (inactive)
same,activation,[15],-4.83% [at 0.349 µM] (inactive)
same,"activity, negative = inhibition",[16],-1.29% [at 0.435 µM] (inactive)
C#CC(C)(C)O,Potency,[1],inactive
same,Potency,[2],inactive
same,Potency,[3],inactive
same,Potency,[4],inactive
same,Potency,[5],inactive
same,outcome,[6],inactive
same,Potency,[7],inactive
same,outcome,[8],inactive
same,Potency,[11],inactive
same,outcome,[12],inactive
same,Potency,[17],inactive
same,outcome,[13],inactive
same,Potency,[14],inactive
same,Potency,[16],inactive
O=c1[nH]oc2c1CCNC2,Potency,[1],inactive
same,Potency,[2],inactive
same,Potency,[3],inactive
same,Potency,[4],inactive
same,Potency,[5],inactive
same,outcome,[6],inactive
same,Potency,[7],inactive
same,outcome,[8],inactive
same,Potency,[11],inactive
same,outcome,[12],inactive
same,outcome,[13],inactive
same,Potency,[14],inactive
same,Potency,[15],inactive
same,Potency,[16],inactive
CC(O)CCl (stereo not drawn),Potency,[1],inactive
same,Potency,[2],inactive
same,Potency,[3],inactive
same,Potency,[4],inactive
same,Potency,[5],inactive
same,outcome,[6],inactive
same,Potency,[7],inactive
same,outcome,[8],inactive
same,outcome,[12],inactive
same,outcome,[13],inactive
same,Potency,[14],inactive
same,Potency,[15],inactive
same,Potency,[16],inactive
C/C(=N\NC(=O)Nc1cc(F)cc(F)c1)c1ncccc1C(=O)O,Potency,[1],inactive
same,Potency,[2],inactive
same,Potency,[3],inactive
same,Potency,[4],inactive
same,Potency,[5],inactive and 68.6 µM (active)
same,outcome,[6],inactive
same,Potency,[7],inactive
same,outcome,[8],inactive
same,Potency,[9],inactive
same,outcome,[10],inactive
same,Potency,[11],inactive
same,outcome,[12],inactive
same,outcome,[13],inactive
same,Potency,[14],inactive
same,Potency,[15],inactive
same,Potency,[16],inactive
N[C@@H]1C[C@H]1c1ccccc1,Potency,[1],inactive
same,Potency,[2],inactive
same,Potency,[3],inactive
same,Potency,[4],inactive
same,Potency,[5],inactive
same,outcome,[6],inactive
same,Potency,[7],inactive
same,Potency,[9],inactive
same,outcome,[10],inactive
same,Potency,[11],inactive
same,outcome,[12],inactive
same,Potency,[17],inactive
same,outcome,[13],inactive
same,Potency,[14],inactive
same,Potency,[15],inactive
same,max activation,[18],-1.36% (inactive)
same,Potency,[19],inactive
same,Potency,[20],inactive
same,outcome,[16],inactive
C=CC(=O)OCCN(C)C,Potency,[1],inactive
same,Potency,[2],inactive
same,Potency,[3],inactive
same,Potency,[4],inactive
same,Potency,[5],inactive
same,outcome,[6],inactive
same,Potency,[7],inactive
same,outcome,[8],inactive
same,Potency,[11],inactive
same,outcome,[12],inactive
same,Potency,[17],inactive
same,outcome,[13],inactive
same,Potency,[14],inactive
same,Potency,[15],inactive
same,Potency,[16],inactive
